Screens: PubChem BioAssay, National Center for Advancing Translational Sciences (NCATS)
Hits are enriched below; roughly 21% of the tested compounds scored in any of these assays.
Pf growth 96h: inhibits malaria parasite growth, 96 h | 320,000 tested, 6.9% active | P. falciparum luciferase reporter growth, 96 h | AID 504834 | Potency, µM (highest dose often 28.7 µM), actives largely listed as inhibitors
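Compounds incubated with erythrocytes infected by luciferase-expressing P. falciparum (2% hematocrit, 0.05% parasitemia final) for 96 hours, 37 C in 5% CO2. Growth inhibition scored as decreased luciferase luminescence.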
NS1 function inh: blocks influenza NS1 protein function. Potency, µM (highest dose often 46.1 µM). 270,000 tested, 0.4% active. AID 2326; calls by dose curve; note: actives are rising curves; nearly all actives have a fitted effect of over 50% in size
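S. cerevisiae expressing influenza A NS1, grown in glucose, washed, then diluted 1:100 into pH 6.0 -URA galactose medium with 23 nl compound. Growth recovery read as OD600; NS1-free strain serves as control.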
Shiga inhibitor: Shiga toxin inhibition; Vero cells, Shiga toxin protein synthesis inhibition reporter; inhibition, % at 38.7 µM; 290,000 tested, 9.2% active; AID 2315; in the data active = inhibition mostly above about 28%, no sharp cut-off; inactive = mostly below about 43%
Cycloheximide cs: affects cycloheximide protein synthesis inhibition readout, counter-screen. cell reporter, cycloheximide protein synthesis inhibition counterscreen. max response, %. 300,000 tested, 12% active; in the data active = max response mostly above about 13%, no sharp cut-off; inactive = mostly below about 14%; note: read at 38.3 µM for the half of the compounds with a filed dose
Pf growth 48h: P. falciparum growth inhibition at 48 hours (one generation); 310,000 tested, 5.9% active; P. falciparum luciferase growth in erythrocytes, 48 h; Potency, µM (series often up to 28.7 µM), hits mostly inhibitors
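Firefly luciferase activity from engineered P. falciparum reports growth; inhibitors lower the luminescent signal. Cultures contained 2% hematocrit erythrocytes at 0.1% final parasitemia.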
FBPA Giardia inh: inhibitors of Giardia lamblia fructose-1,6-bisphosphate aldolase | A8B2U2 | purified Giardia FBPA | Potency, µM (series often up to 59.6 µM), most hits filed as inhibitors | 290,000 tested, 0.71% active; note: nearly all actives have a fitted effect of over 55% in size
Target sequence (A8B2U2 whole entry, looked up): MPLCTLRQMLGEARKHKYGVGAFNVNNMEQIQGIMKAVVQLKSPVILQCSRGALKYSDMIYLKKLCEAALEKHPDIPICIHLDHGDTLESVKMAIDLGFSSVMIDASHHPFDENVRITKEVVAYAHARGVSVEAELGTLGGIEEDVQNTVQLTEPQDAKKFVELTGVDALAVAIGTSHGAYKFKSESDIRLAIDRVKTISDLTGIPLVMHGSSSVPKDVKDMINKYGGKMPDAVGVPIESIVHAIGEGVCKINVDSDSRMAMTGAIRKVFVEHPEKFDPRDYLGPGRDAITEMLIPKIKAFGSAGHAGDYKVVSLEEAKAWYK
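40 nM FBPA preincubated 10 min at RT with compound (up to 57.5 uM final), then substrate plus GAPDH/TPI/NAD/arsenate coupling and diaphorase/resazurin added. Fluorescence read after 20 min at RT, 525/598 nm.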
Numbers stand for hits; [ ] = another dose, or the depositor's remark. Unless noted, calls come from the whole dose curve; as a rule, active = well fitted curve in the direction sought with a large enough effect; inconclusive = small, poorly fitted or top-dose-only effect, or another doubt; inactive = no such curve, though single readings can be large; an effect the other way counts as inactive or inconclusive.

Screening O=C(CCC1CCCN(C(=O)CCC(F)(F)F)C1)NCc1ccc(F)c(F)c1 (stereo not given) returned Pf growth 96h inactive, NS1 function inh inactive, Shiga inhibitor inactive, Cycloheximide cs inactive, Pf growth 48h inactive and FBPA Giardia inh inactive.
Screening Cc1ccc(CCNS(=O)(=O)c2ccc3c(c2)NC(=O)C(C)C(=O)N3)cc1 (stereo not given) returned Pf growth 96h inconclusive, NS1 function inh inactive, Shiga inhibitor inactive, Cycloheximide cs inactive, Pf growth 48h inactive and FBPA Giardia inh inactive.
For COC(=O)c1[nH]c2cccc(Cl)c2c1NC(=O)CN(C)C1CCCCC1 the results were Pf growth 96h 8.3µM, NS1 function inh inactive, Shiga inhibitor inactive, Cycloheximide cs inactive, Pf growth 48h inconclusive and FBPA Giardia inh inactive.
Screening O=C(O)COc1ccccc1/C=N/NC(=O)c1cc2ccccc2cc1O returned Pf growth 96h inactive, NS1 function inh inactive, Shiga inhibitor inactive, Cycloheximide cs inactive, Pf growth 48h inactive and FBPA Giardia inh inconclusive.
CCOC(=O)c1nnn(CC(=O)N2N=C(c3cc(C)ccc3C)CC2c2ccc(OC)cc2)c1C(=O)OCC (stereo not given) was read as Pf growth 96h 9.3µM, NS1 function inh inactive, Shiga inhibitor inactive, Cycloheximide cs inactive, Pf growth 48h 15µM and FBPA Giardia inh inactive.
Screening COc1ccc(C2CC(c3ccccc3)=NN2C(=S)Nc2ccccc2)cc1 (stereo not given) returned Pf growth 96h inconclusive, Shiga inhibitor inactive, Cycloheximide cs inactive, Pf growth 48h inconclusive and FBPA Giardia inh inactive.
`O=C(Nc1ccc(Cl)cc1)N(Cc1cccs1)Cc1cccs1` gave Pf growth 96h inconclusive, NS1 function inh inactive, Shiga inhibitor 45, Cycloheximide cs 14, Pf growth 48h inconclusive and FBPA Giardia inh inactive.
`Cc1ccc(NS(=O)(=O)c2c(C(=O)N3CCOCC3)c(C)n(C)c2C)cc1C` gave Pf growth 96h inactive, NS1 function inh inactive, Shiga inhibitor inactive, Cycloheximide cs inactive, Pf growth 48h inactive and FBPA Giardia inh inactive.
Cc1ccc2cc3cc(C(=O)NCCCN4CCc5ccccc5C4)oc3nc2c1 was read as NS1 function inh inactive, Shiga inhibitor inactive, Cycloheximide cs 30, Pf growth 48h 8.3µM and FBPA Giardia inh inconclusive.
Screening COCC1C2CC[C@H]3C(OCc4ccc(F)cc4C(F)(F)F)OC[C@]4(C)[C@H]3C2=C(CN4C(=O)OC(C)(C)C)[C@H](C)C1COC (stereo not given in full) returned FBPA Giardia inh inactive.
COc1cccc(C(=O)NNC(=O)c2ccccc2)c1 was read as Pf growth 96h inconclusive, NS1 function inh inconclusive, Shiga inhibitor 69, Cycloheximide cs 43, Pf growth 48h inactive and FBPA Giardia inh inactive.
Cn1cc(-c2nnc(-c3ccccc3)o2)c2ccccc21 was read as Pf growth 96h inactive, NS1 function inh inactive, Shiga inhibitor 146, Cycloheximide cs 59, Pf growth 48h inactive and FBPA Giardia inh inactive.
`Nc1ccc(S(=O)(=O)Nc2nccc(/C=C/c3ccc(Cl)cc3Cl)n2)cc1` gave Pf growth 96h inactive, NS1 function inh inactive, Shiga inhibitor inactive, Cycloheximide cs inactive, Pf growth 48h inconclusive and FBPA Giardia inh inactive.
For COc1cc2oc(=O)cc(-c3ccc(-c4ccc(F)c(Cl)c4)cc3)c2c(OC)c1OC the results were Shiga inhibitor inactive, Cycloheximide cs inactive and FBPA Giardia inh inactive.
Screening O=C(Nc1ccc2c(c1)OCO2)Nc1ccc(Br)cn1 returned NS1 function inh inactive, Shiga inhibitor 82.6, Cycloheximide cs 37.4, Pf growth 48h inactive and FBPA Giardia inh inactive.
`Cn1ncc([N+](=O)[O-])c1C(=O)Nc1ccc(C2CCCCC2)cc1` gave Pf growth 96h inconclusive, Shiga inhibitor inactive, Cycloheximide cs 26, Pf growth 48h inactive and FBPA Giardia inh inactive.
`COC(=O)CSc1nc(C)cc(C)c1C#N` gave Pf growth 96h inconclusive, NS1 function inh inactive, Shiga inhibitor inactive, Cycloheximide cs inactive, Pf growth 48h inactive and FBPA Giardia inh inactive.
CC(C)Cn1c(-c2cc([N+](=O)[O-])ccc2Cl)nc2c1c(=O)[nH]c(=O)n2Cc1ccccc1 was read as Pf growth 96h 2.62µM, NS1 function inh inactive, Shiga inhibitor inactive, Cycloheximide cs inactive, Pf growth 48h 5.22µM and FBPA Giardia inh inactive.
Cn1cc(C(=O)NCc2cccnc2)c(=O)c2cc(S(=O)(=O)N3CCCCCC3)ccc21 was read as Pf growth 96h 6.6µM, Shiga inhibitor inactive, Cycloheximide cs inactive, Pf growth 48h inactive and FBPA Giardia inh inactive.
`CCNC(=S)Nc1ccc(OCC)cc1` gave Pf growth 96h inactive, NS1 function inh inactive, Shiga inhibitor inactive, Cycloheximide cs inactive, Pf growth 48h inactive and FBPA Giardia inh inactive.
Screening C=CCN1CCc2cc(O)c(O)cc2C(c2ccccc2)C1 (stereo not given) returned Pf growth 96h inconclusive, NS1 function inh inactive, Pf growth 48h 11.7µM and FBPA Giardia inh inactive.
`O=C(COc1cccc2ccccc12)N/N=C/c1ccco1` gave Pf growth 96h inactive, NS1 function inh inactive, Shiga inhibitor inactive, Cycloheximide cs inactive and Pf growth 48h inactive.
`COc1ccc(CNS(=O)(=O)CCNC(=O)c2cccc(OC)c2)cc1` gave Pf growth 96h inactive and Pf growth 48h inactive.
CCCCCn1c(SCC#N)nc2cc(C(=O)NCC3CCCO3)ccc2c1=O (stereo not given) was read as Pf growth 96h 4.7µM, NS1 function inh inactive, Shiga inhibitor inactive, Cycloheximide cs inactive, Pf growth 48h inactive and FBPA Giardia inh inactive.
Screening Cc1cc(NC(=O)CSc2nc3c(c(=O)n2-c2ccc(Br)cc2)SCC3)no1 returned Pf growth 96h inactive, NS1 function inh inactive, Shiga inhibitor inactive, Cycloheximide cs inactive, Pf growth 48h 7.4µM and FBPA Giardia inh inactive.
Screening CC(C)(C)NC[C@@H](O)COc1cccc2[nH]c(C#N)cc12 returned FBPA Giardia inh inactive.
Screening Cc1ccc2nc(-c3ccc(SCC(=O)N4CCc5ccccc54)nc3)[nH]c2c1 returned Pf growth 96h inactive, NS1 function inh inactive, Shiga inhibitor 121, Cycloheximide cs 56, Pf growth 48h inconclusive and FBPA Giardia inh inactive.
Cc1cccc(OCCCn2c(CCNC(=O)C3CCCCC3)nc3ccccc32)c1 was read as Shiga inhibitor inactive and Cycloheximide cs inactive.
For COc1cc(C(=O)N/N=C(\C)c2ccc(NC(=O)Cc3ccccc3)cc2)ccc1O the results were Pf growth 96h inactive, NS1 function inh inactive, Shiga inhibitor 45, Cycloheximide cs 39 and Pf growth 48h inactive.
CCOC(=O)CNC(=O)c1cnc(Nc2ccccc2OC)c2ccccc12 was read as Pf growth 96h inconclusive, NS1 function inh inactive, Shiga inhibitor inactive, Cycloheximide cs inactive, Pf growth 48h inconclusive and FBPA Giardia inh inactive.
For CCOC(=O)N1CCN(C(=O)Nc2ccc3nc(C)sc3c2)CC1 the results were NS1 function inh inactive, Shiga inhibitor inactive, Cycloheximide cs 16.5, Pf growth 48h inactive and FBPA Giardia inh inactive.
CCOC(=O)c1csc(N/N=C2\CCc3ccccc32)n1 was read as Pf growth 96h 13µM, NS1 function inh inactive, Shiga inhibitor 38, Cycloheximide cs 31 and FBPA Giardia inh inactive.
`COc1cc(C(=O)O/N=C(\N)c2ccncc2)cc(OC)c1OC` gave Pf growth 96h inconclusive, NS1 function inh inactive, Shiga inhibitor inactive, Cycloheximide cs inactive, Pf growth 48h 9.28µM and FBPA Giardia inh inactive.
